An excerpt weighted towards active compounds, which were near 0.55% of everything screened.
TSHR antagonist: antagonists of human thyroid stimulating hormone receptor; activity change, negative = inhibition, % at 11.5 µM; P16473; 0.2% of 330,000 active; AID 504810; TSHR-expressing cells, TSH-stimulated cAMP HTRF, 2 h; hits give low values;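 active = activity change below a set negative limit, meaning inhibition stronger than a set level, cut at about -70% in these data; inconclusive = activity change between two set negative limits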; note: % is set by controls: 0 for no effect and ±100 for the full control effect
Target sequence (P16473 whole entry, looked up): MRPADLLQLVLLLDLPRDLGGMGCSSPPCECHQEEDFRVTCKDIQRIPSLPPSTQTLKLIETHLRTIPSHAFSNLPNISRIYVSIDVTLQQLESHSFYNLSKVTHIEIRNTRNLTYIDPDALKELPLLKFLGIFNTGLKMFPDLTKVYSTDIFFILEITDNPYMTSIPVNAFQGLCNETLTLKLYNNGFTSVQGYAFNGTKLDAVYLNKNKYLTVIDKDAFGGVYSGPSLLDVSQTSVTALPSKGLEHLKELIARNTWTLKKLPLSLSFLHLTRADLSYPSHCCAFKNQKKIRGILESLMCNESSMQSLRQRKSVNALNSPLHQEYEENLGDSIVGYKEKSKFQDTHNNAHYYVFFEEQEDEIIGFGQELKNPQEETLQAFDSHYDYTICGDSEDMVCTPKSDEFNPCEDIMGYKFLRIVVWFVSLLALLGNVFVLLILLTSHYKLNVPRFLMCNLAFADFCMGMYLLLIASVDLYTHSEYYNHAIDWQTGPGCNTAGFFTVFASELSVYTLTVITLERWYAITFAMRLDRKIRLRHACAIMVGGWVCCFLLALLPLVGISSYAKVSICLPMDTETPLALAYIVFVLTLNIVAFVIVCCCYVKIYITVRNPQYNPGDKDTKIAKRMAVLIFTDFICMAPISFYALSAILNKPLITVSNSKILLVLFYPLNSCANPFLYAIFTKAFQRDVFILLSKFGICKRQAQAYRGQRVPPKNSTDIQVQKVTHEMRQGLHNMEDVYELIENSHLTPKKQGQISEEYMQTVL
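Inhibition of cAMP made by TSHR-expressing cells under TSH stimulation (4nM final, EC80; 2 h, 37 deg C) is quantified with a one-step lysis HTRF kit, anti-cAMP cryptate versus cAMP-d2.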
Akt phos inh: Akt phosphorylation inhibition; Neuro2A IGF-stimulated pAkt S473 HTRF, 20 min; hits give low values; activity change, % for hits at 50 µM; 0.32% of 360,000 active; in the data active = activity change below about -80%; inconclusive = mostly about -51% to -80%; note: % is set by controls: 0 for no effect and ±100 for the full control effect
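Neuro2A cells (4,500/well, DMEM with 0.5% FBS) were treated with compound at a single 50 µM final concentration, stimulated with 6 nM IGF for 20 min at 37 °C, and lysed. Phospho-Akt Ser473 was read by HTRF as 665/615 ratio ×10^4.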
Glioma ERSR ind: ER stress response induction in glioma | U87-MG GRP78 promoter luciferase reporter, 16 h | Potency, µM, without a hit: at the top dose activation, hits mostly activators | 0.02% of 420,000 active; note: potency is the fitted concentration of half-maximal effect; series mostly up to about 76 µM; % of control where 0% means no effect; nearly all actives have a fitted effect of over 35% in size
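Stably transfected U87-MG human glioma cells carrying a GRP78-based luminescent sensor were seeded at 1000 cells/well, pin-dosed with compounds and incubated 16 h. Luciferase reagent was then added, and end-point luminescence was read after 10 min at room temperature.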
LDHA block: LDHA (human) enzyme inhibition; purified LDHA, NADH/diaphorase-resazurin fluorescence; hits give low values; P00338; AID 1347041; activity change, % (values are at about 110 or 230 µM); 0.15% of 480,000 active; in the data active = activity change below about -30%; inconclusive = mostly about -25% to -30%;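 note: plate controls were DMSO wells for no effect and wells without enzyme for full effect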
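Enzyme activity of human lactate dehydrogenase 5 (2 nM; 0.06 mM NADH, 0.2 mM pyruvate, 5 min, RT) is measured via a resazurin/diaphorase fluorescence readout of residual NADH.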
TCR act: activates T cell receptor signaling; primary human leukocytes, anti-CD3, IL-2 HTRF, 48 h; Potency, µM (doses to about 9.22 µM), for the others: at the highest dose activation of IL-2 secretion, actives largely listed as activators; 330,000 tested, under 10 active; AID 504894; note: % of control where 0% means no effect
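Activity was scored as IL-2 release from primary human leukocytes given only a TCR signal (a-CD3 beads) plus compound for 48 hr. Detection used a two-antibody HTRF format read at 665nm.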
RGS4 inh: inhibitors of human regulator of G protein signaling 4. P49798. Transcreener GDP fluorescence polarization, RGS4-accelerated GTP hydrolysis. Potency, µM (highest dose often 114 µM), for inactives: at the top dose activity change, negative = inhibition, hits mostly inhibitors. 0.039% of 390,000 active. AID 504845; note: potency is the fitted concentration of half-maximal effect; % is set by controls: 0 for no effect and ±100 for the full control effect; nearly all actives have a fitted effect of over 75% in size
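MLSMR compounds (23 nl, pin-transferred) preincubated 10 min at room temperature with a 500nM (2x) first reagent, then RGS4 at 900nM (2x) plus Transcreener GDP mix added; fluorescence polarization (620/688 nm) read before and after 90 min at 30 °C.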
Starred values were filed as active, the others as inactive; i = inactive; ? = inconclusive; · = no result shown; ! = repeats disagree; [ ] = another dose, or the depositor's remark. Unless noted, calls come from the whole dose curve; as a rule, active = well fitted curve in the direction sought with a large enough effect; inconclusive = small, poorly fitted or top-dose-only effect, or another doubt; inactive = no such curve, though single readings can be large; an effect the other way counts as inactive or inconclusive.

SMILES | TSHR antagonist | Akt phos inh | Glioma ERSR ind | LDHA block | TCR act | RGS4 inh
COCCn1c(N)c(NCc2ccccc2)c(=O)n(CC(=O)Nc2cc(C)ccc2C)c1=O | 0 | -108%* | 0% | -3 | 5% | 21%
N#Cc1c(SCC(N)=O)nc(-c2ccccc2)c2c1CCCC2 | -15 | -111%* | -5% | -2 | -18% | 17%
COc1ccc(NC(=O)CCS(=O)(=O)c2cccc3nonc23)c(OC)c1 | 2 | -113%* | -4% | 4 | -4% | 20%
Cc1ccc(OCCOCCN2CCN(C)CC2)c(C(C)(C)C)c1 | -2 | i | -2% | -32* | -5% | -10%
COc1ccccc1N(CC(=O)NC1CCCC1)C(=O)c1csnn1 | 10 | -121%* | ? | -9 | -4% | 7%
O=C(COCc1cc(-c2cccs2)on1)NC1CCCCC1 | -88* | i | 4% | 0 | 1% | -18%[56.9 µM]
CCCn1c(NC(=O)c2ccc(Br)cc2)nc2ccccc21 | 2 | -87%* | 8% | -6 | -1% | -37%
CCCNS(=O)(=O)c1ccc(OCC(=O)NCc2ccc3c(c2)OCO3)cc1 | -3 | -102%* | -1% | 4 | 3% | -10%
CCCCCCCCCCCCCCCC[n+]1ccc(C)c2ccccc21 | · | · | -12% | · | · | ·
O=C(O)/C=C/c1cc(Cl)ccc1OCc1ccc(Cl)cc1 | · | · | · | 6 | · | ·
CC1CCc2nc(NC(=O)CN3CCN(c4ccc(F)cc4)CC3)sc2C1 (stereo not given) | -4 | i | -6% | 0 | 4% | -16%
COC(=O)c1ccccc1NC(=O)c1ccc(N2CCCN(Cc3ccccc3F)C2=O)cc1 | · | · | · | 12 | · | ·
COC(=O)c1cc(-c2ccc(OC(C)C)cc2)nc2ccccc12 | · | · | · | 1 | · | ·
CCn1c(SCC(=O)NCCOC)nc2sc(C)c(C)c2c1=O | 19 | · | · | · | · | ·
COCc1nnc(NC(=O)c2ccco2)s1 | 4 | i | 1% | 0 | · | -29%[56.9 µM]
C[N+](C)(C)CCOC(=O)C1(c2ccccc2)CCCC1 | 7 | i | -5% | -12 | 0% | -7%[11.4 µM]
Cc1cc(C)c2nc(Nc3nc(C(C)C)cc(=O)[nH]3)nc(C)c2c1 | · | · | · | -32* | · | ·
Cn1c(SCc2cc(=O)n3[nH]cc(C#N)c3n2)nnc1-c1ccc(C(C)(C)C)cc1 | · | · | · | -9 | · | ·
O=c1c2cccnc2[nH]c(=S)n1CCCN1CCN(c2ccc(F)cc2)CC1 | -5 | -111%* | -3% | 1 | -5% | -9%
COc1ccc(-n2nc(C(=O)NCC(=O)NCCCN3CCN(C)CC3)c3ccccc3c2=O)cc1 | -100* | i | -4% | 0 | 2% | 8%
O=C(CC1C(=O)NCCN1CC1CCCCC1)NCc1cccc(F)c1F (stereo not given) | 0 | i | -4% | 1 | -1% | -9%
O=C(CCc1ccccc1)NC1(C(F)(F)F)C(=O)Nc2c1c(=O)[nH]c(=O)n2Cc1ccccc1 (stereo not given) | · | · | · | -35* | · | ·
O=C(CSc1nnc(CNC(=O)c2c(F)cccc2Cl)o1)Nc1ccc2c(c1)OCCO2 | 11 | i | 1% | -5 | -15% | -3%
CC(C)(C)c1ccc(S(=O)(=O)c2cnc(SCC(=O)Nc3ccc(F)c(Cl)c3)[nH]c2=O)cc1 | · | · | 1% | -49* | · | ?
Nc1nnnn1NCc1ccc(-c2cccc(Cl)c2)o1 | · | · | · | 0 | · | ·
SMILES | TSHR antagonist | Akt phos inh | Glioma ERSR ind | LDHA block | TCR act | RGS4 inh
CCn1cnc2sc(C(=O)N(Cc3ccc(N(C)C)cc3)Cc3ccco3)c(C)c2c1=O | -10 | -109%* | -2% | -2 | -6% | -19%
CCC(=O)N1CCc2cc(Br)cc(S(=O)(=O)NCCN3CCCC3)c21 | -6 | i | -3% | -6 | 1% | -8%[56.9 µM]
Cc1ccsc1-c1nc(CSCC(=O)N2CCN(c3ccccc3)CC2)c(C)o1 | -71* | i | -7% | 2 | -4% | -19%
Cc1cc(C(=O)CSc2nc3ccccc3c(=O)n2C)c(C)n1Cc1ccc2c(c1)OCO2 | i | -109%* | -4% | -6 | · | -20%
O=Cc1cc(O)c(Br)cc1Br | · | · | · | -12 | · | ·
CCOc1cccc(OCCCCN2CCOCC2)c1 | 20 | -108%* | -4% | -20 | -2% | 25%
Cc1cnc(NC(=O)C(C)N2CCN(C)CC2)s1 (stereo not given) | 6 | i | -4% | -31* | 7% | 36%
Cc1onc(-c2ccccc2)c1C(=O)Nc1cccc2nsnc12 | -3 | -120%* | -4% | -4 | 0% | -7%
CCOC(=O)CSc1nc2ccsc2c(=O)n1C1CCN(C(=O)OCC)CC1 | 25 | i | -3% | -6 | -4% | 27%
COC(=O)c1ccc(NC(=O)CN(CCc2ccccc2)S(=O)(=O)c2ccc(OC)cc2)cc1 | · | · | -3% | 0 | · | 1%
CC12CC3CC(C)(C1)CC(NCc1ccccc1OCc1ccc(Cl)cc1Cl)(C3)C2 | · | · | · | 5 | · | ·
Cc1ccc(C)c(N2CCN(C(=O)CCS(=O)(=O)c3ccc4c(c3)CCN4C(=O)C3CC3)CC2)c1 | -82* | i | -3% | -4 | 2% | 6%[56.9 µM]
Cc1c(CC(=O)Nc2ccc3c(c2)OCO3)c(=O)oc2c(C)c(O)ccc12 | · | · | · | 13 | · | ·
Cc1ccccc1N1C(N)=C(C#N)C(c2ccsc2)C2=C1CC(C)(C)CC2=O (stereo not given) | · | · | · | 14 | · | ·
CCCC(=O)Nc1ccc2nc(SCCOc3ccccc3)sc2c1 | · | · | -4% | 4 | · | 2%
Cc1ccccc1C(=O)N1CCC(C(=O)N(CC(C)C)c2c(N)n(CC(C)C)c(=O)[nH]c2=O)CC1 | 16 | i | -5% | 1 | -1% | 0%
Cc1noc(NS(=O)(=O)c2ccc(NC(=O)Nc3ccc(Cl)c(Cl)c3)cc2)c1C | -9 | -107%* | 11% | ? | 1% | 11%
CCn1nc(C(=O)Nc2nc(-c3ccc(NC(C)=O)cc3)cs2)c2ccccc2c1=O | · | · | · | -31* | · | ·
CN(C)CCCN(C(=O)c1ccco1)c1nc(-c2ccc(Cl)cc2)cs1 | -121* | i | -1% | -9 | -2% | -3%
COc1ccc(-c2nc(CSCC(=O)NC(C)c3ccccc3)c(C)o2)cc1OC (stereo not given) | · | · | · | 6 | · | ·
Cc1cc(N2CCCCCC2)nc2ccc(F)cc12 | · | -92%* | -2% | 3 | 1% | 7%
CC(=O)Oc1ccc2c(C)c(CC(=O)NC3CCCCCC3)c(=O)oc2c1OC(C)=O | · | · | · | 12 | · | ·
Cc1cccc(NCCNc2cccc(C)c2)c1 | 1 | -104%* | 3% | 3 | 4% | 5%
O=C(/C=C/c1ccccc1Cl)Nc1ccc2c(c1)C(=O)NC2=O | -17 | i | -3% | -46* | 0% | -48%

Screening data deposited in PubChem BioAssay by National Center for Advancing Translational Sciences (NCATS).
